Results filed as inconclusive are left out. Active and inactive are the calls of the source. Unless noted, calls follow the shape of the dose curve; as a rule, active = well fitted curve in the direction sought with a large enough effect; inconclusive = small, poorly fitted or top-dose-only effect, or another doubt; inactive = no such curve, though single readings can be large; an effect the other way counts as inactive or inconclusive.
Assays:
[1] = qHTS Assay for Lipid Storage Modulators (AID 1519; calls by dose curve); details: Drosophila S3 cells, BODIPY lipid droplet/cell ratio, laser cytometry, cells loaded with oleic acid
In short: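 Cells seeded at 5,000 per well were treated with compounds over a concentration series and loaded with oleic acid (400 uM, as added). Lipid droplet fluorescence (488 nm excitation, 500-530 nm channel) was read by laser-scanning cytometry and normalized to 20 uM Triacsin C.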

[2] = molecular target: Alpha-galactosidase A (Homo sapiens) (UniProt P06280); assay: Counterscreen for Glucocerebrosidase Inhibitors: qHTS Assay for Human alpha-Galactosidase at pH 4.5 (AID 992); details: purified enzyme, fluorogenic substrate; series mostly up to 76.9 µM; also: 0% is about no effect
In short: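 Each compound is preincubated briefly with 2 nM enzyme before substrate addition (80 uM); plates then sit 20 min at ambient temperature, are quenched with 1M NaOH/1M glycine, and read fluorometrically.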

[3] = molecular target: alpha-glucosidase (Oryza sativa, rice) (UniProt Q653V4); assay: Counterscreen for Glucocerebrosidase Inhibitors: qHTS Assay for Rice alpha-Glucosidase at pH 5.0 (AID 997); details: rice alpha-glucosidase enzyme activity; series mostly up to 76.9 µM;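 also: 0% = full activity with enzyme and -100% = basal without enzyme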
In short: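 Endpoint fluorogenic assay at pH 5.0: compounds (0.7 nM to 77 uM) titrated against 4 nM rice enzyme and 400 uM 4-MU-alpha-glucoside for 20 min at room temperature; NaOH/glycine stop, read ex 365/em 440 nm, Hill-fitted AC50.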

[4] = Cell Viability - LYMP1-002 - Assay at 24 hr (AID 993); details: LYMP1-002 lymphoblastoid cells viability; series mostly up to 92.2 µM; also: % is scaled to controls: 0 for no effect and ±100 for the full control effect
In short: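 CellTiter-Glo luminescence (intracellular ATP) after 24 h compound exposure, 37 C, in LYMP1-002 human lymphoblastoid cells; decreased ATP taken as cytotoxicity. AC50 from standard Hill fit of concentration-response curves.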

[5] = Cell Viability - LYMP1-002 - Assay at 40 hr (AID 994); details: LYMP1-002 lymphoblastoid cell viability; series mostly up to 92.2 µM;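 also: 0% = DMSO only and full inhibition = 92 µM tetraoctylammonium bromide; nearly all actives have a fitted effect of over 60% in size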
In short: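 qHTS cytotoxicity; 2500 cells/well, 5 hr 37 C settle, compound 40 hr 37 C. CellTiter-Glo, 30 min RT, luminescence (ATP). Concentration-response, Hill fit → AC50. Pos. ctrl tetraoctylammonium bromide.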

[6] = qHTS Assay for Identification of Small Molecule Inducers of Hypoxia Response (AID 2120; active = well fitted curve in the direction sought with a large enough effect in the signal ratio, with a control signal flat, not every such curve was filed as active; the % refers to the signal ratio; also: 0% is about no effect); details: hypoxia response reporter cells, beta-lactamase ratio readout; series mostly up to 104 µM
In short: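 Read-out: CCF4 FRET emission ratio 460nm/530nm (excitation 405nm), converted to %Activity, with AC50 fitted across a compound titration. ME-180 cells carried an HRE-driven beta-lactamase reporter; compound exposure 17 h, 37 degrees C.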

[7] = molecular target: Bile acid receptor (Homo sapiens) (UniProt Q96RI1); assay: qHTS assay for small molecule antagonists of farnesoid X receptor signaling (AID 588526; calls by dose curve; also: % is scaled to controls: 0 for no effect and ±100 for the full control effect); details: HEK293T FXR-UAS-bla, beta-lactamase ratio, antagonist mode; series mostly up to 76.7 µM
In short: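 Beta-lactamase reporter antagonist mode: HEK293T FXR-UAS-bla cells, titrated compound, CDCA stimulation, 16 h 37 C, CCF4 dye 2 h RT. Data normalized to CDCA 50 uM and DMSO; Hill-fit IC50.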

[8] = molecular target: Glucocorticoid receptor (Homo sapiens) (UniProt P04150); assay: qHTS assay for small molecule agonists of glucocorticoid receptor signaling (AID 588532; active = well fitted curve in the direction sought with a large enough effect in the signal ratio, with a control signal flat; the % refers to the signal ratio;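 also: 100% = dexamethasone at 0.1 µM and 0% = DMSO only wells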); details: HeLa MMTV-bla, beta-lactamase ratio, agonist, 18 h; stronger effect = higher value; percent of dexamethasone control, DMSO zero
In short: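 Quantitative HTS using CellSensor MMTV-bla HeLa cells in charcoal/dextran-treated serum; compounds tested up to 92 uM. After 18 h at 37 C, CCF4 dye reported reporter induction.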

[9] = molecular target: Glucocorticoid receptor (Homo sapiens) (UniProt P04150); assay: qHTS assay for small molecule antagonists of glucocorticoid receptor signaling (AID 588533; active = well fitted inhibition curve with a large enough effect in the signal ratio, with a control signal flat, not every such curve was filed as active; the % refers to the signal ratio;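 also: cells stimulated with 2 nM dexamethasone as agonist; % is scaled to controls: 0 for no effect and ±100 for the full control effect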); details: HeLa MMTV-bla, GRE beta-lactamase ratio, antagonist mode, 18 h; series mostly up to 76.8 µM
In short: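 Antagonist-mode qHTS: compound titrations added to GRE-bla HeLa cells, then dexamethasone 2 nM final; 18 h, 37 C. CCF4 FRET fluorescence normalized to dexamethasone and DMSO; IC50 from Hill fit.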

[10] = qHTS assay for small molecule antagonists of peroxisome proliferator-activated receptor delta signaling (AID 588535; active = well fitted inhibition curve with a large enough effect in the signal ratio, with a control signal flat, not every such curve was filed as active; the % refers to the signal ratio;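 as to max response: cells co-treated with a PPAR-delta agonist as stimulator during compound exposure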); details: HEK293T PPARd-UAS-bla, beta-lactamase FRET ratio, 18 h; 460 nm channel
In short: (§1)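 Antagonist-mode qHTS using GeneBLAzer PPAR-delta-UAS-bla HEK293T cells; compound exposure 18 hrs at 37 C over a titration. Ratiometric CCF4 fluorescence at 460/530 nm; concentration-response points fitted to the Hill equation.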

[11] = molecular target: Peroxisome proliferator-activated receptor delta (Homo sapiens) (UniProt Q03181); assay: as above; details: HEK293T PPARd-UAS-bla, beta-lactamase FRET ratio, 18 h; series mostly up to 76.7 µM
In short: as §1

[12] = molecular target: Peroxisome proliferator-activated receptor gamma (Homo sapiens) (UniProt P37231); assay: qHTS assay for small molecule agonists of peroxisome proliferator-activated receptor gamma signaling (AID 588536; active = well fitted curve in the direction sought with a large enough effect in the signal ratio, with a control signal flat, not every such curve was filed as active; the % refers to the signal ratio;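 also: 0% = DMSO basal wells and 100% = rosiglitazone at 2 µM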); details: HEK293 PPARg-UAS-bla, beta-lactamase ratio, 16 h, percent of rosiglitazone response, DMSO as zero; series mostly up to 76.7 µM
In short: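 Using GeneBLAzer HEK293 cells, response was quantified by CCF4 fluorescence and normalized between basal DMSO (0%) and rosiglitazone 2 uM (100%); curves yielded half-maximal stimulation concentration and efficacy.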

[13] = molecular target: Peroxisome proliferator-activated receptor gamma (Homo sapiens) (UniProt P37231); assay: qHTS assay for small molecule antagonists of peroxisome proliferator-activated receptor gamma signaling (AID 588537; active = well fitted inhibition curve with a large enough effect in the signal ratio, with a control signal flat, not every such curve was filed as active; the % refers to the signal ratio;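 also: reporter cells co-stimulated with 50 nM rosiglitazone agonist during compound treatment; % of control where 0% means no effect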); details: HEK293 PPARg-UAS-bla, beta-lactamase ratio, antagonist mode; series mostly up to 76.8 µM
In short: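 Cell-based beta-lactamase assay; GW9662 served as the antagonist control. Stimulation used rosiglitazone, final 50 nM, 16 h, 37 C.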

[14] = molecular target: Vitamin D3 receptor (Homo sapiens) (UniProt P11473); assay: qHTS assay for small molecule antagonists of vitamin D receptor signaling (AID 588541; calls by dose curve;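 also: receptor activated by calcitriol during compound treatment; % is scaled to controls: 0 for no effect and ±100 for the full control effect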); details: HEK293T VDR-UAS-bla, beta-lactamase ratio, antagonist mode; series mostly up to 76.7 µM
In short: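 Antagonist-mode beta-lactamase reporter assay: HEK293T VDR-UAS-bla cells were exposed to titrated compound alongside 1-alpha,25-dihydroxyvitamin D3 at 3 nM final for 16 h. Values were normalized to the 50 nM agonist control and DMSO basal, with IC50 and efficacy from Hill equation fits.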

[15] = molecular target: Estrogen receptor (Homo sapiens) (UniProt P03372); assay: qHTS assay for small molecule antagonists of estrogen receptor alpha signaling (AID 588513; active = well fitted curve in the direction sought with a large enough effect in the signal ratio, with a control signal flat, not every such curve was filed as active; the % refers to the signal ratio; also: % is scaled to controls: 0 for no effect and ±100 for the full control effect); details: ER-alpha-UAS-bla HEK293, beta-lactamase ratio, antagonist mode; series mostly up to 76.9 µM
In short: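 Antagonist-mode qHTS in ER-alpha-UAS-bla HEK 293 cells: compound titration, 0.5nM estradiol for 18 h, CCF4 fluorescence, Hill-derived IC50.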

[16] = molecular target: Estrogen receptor (Homo sapiens) (UniProt P03372); assay: qHTS assay for small molecule agonists of estrogen receptor alpha signaling (AID 588514; calls by dose curve;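 also: 0% = vehicle only and 100% = reference agonist; nearly all actives have a fitted effect of over 70% in size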); details: ER-alpha-UAS-bla HEK293, beta-lactamase ratio, 18 h, percent of full estradiol response, vehicle zero; series mostly up to 76.8 µM
In short: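 Read-out: CCF4 fluorescence from a beta-lactamase reporter in ER-alpha-UAS-bla HEK 293 cells after 18 hrs of compound exposure at 37 C. Normalized to 20 nM 17-beta-estradiol (100%) and DMSO (0%).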

[17] = molecular target: Androgen receptor (Homo sapiens) (UniProt P10275); assay: qHTS assay for small molecule agonists of androgen receptor signaling (AID 588515; active = well fitted curve in the direction sought with a large enough effect in the signal ratio, with a control signal flat; the % refers to the signal ratio; also: % is scaled to controls: 0 for no effect and ±100 for the full control effect); details: AR-UAS-bla HEK293, beta-lactamase ratio, agonist 16 h; stronger effect = higher value
In short: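 Stimulation of an AR-responsive β-lactamase reporter in GripTite HEK293 cells was measured after 16 h compound exposure at 37 °C, via CCF4 fluorescence after 2 h RT. EC50 from Hill fits, normalized to R1881 at 30 nM.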

[18] = molecular target: Androgen receptor (Homo sapiens) (UniProt P10275); assay: qHTS assay for small molecule antagonists of androgen receptor signaling (AID 588516; active = well fitted curve in the direction sought with a large enough effect in the signal ratio, with a control signal flat, not every such curve was filed as active; the % refers to the signal ratio; also: % is scaled to controls: 0 for no effect and ±100 for the full control effect); details: AR-UAS-bla HEK293, beta-lactamase ratio, antagonist mode, 16 h; series mostly up to 76.8 µM
In short: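 Compounds tested in titration against 10 nM R1881 in AR-responsive bla reporter HEK 293 cells; CCF4 fluorescence (460/530 nm) after 16 h exposure gave IC50 and efficacy.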

[19] = molecular target: ATP-dependent 6-phosphofructokinase (Trypanosoma brucei brucei) (UniProt O15648); assay: qHTS Assay to Find Inhibitors of T. brucei phosphofructokinase: hit validation (AID 492961); details: T. brucei PFK, ADP-Glo luminescence; series mostly up to 51.4 µM
In short: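 In this biochemical qHTS validation, titrated compounds were tested against 1.25 nM PFK with 0.1 mM ATP and 0.5 mM F6P. Percent activity came from controls lacking or containing enzyme.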

[20] = molecular target: Ubiquitin carboxyl-terminal hydrolase 1 (Homo sapiens) (UniProt O94782); assay: Inhibitors of USP1/UAF1: Pilot qHTS (AID 504865); details: purified USP1/UAF1, Ub-rhodamine cleavage fluorescence; series mostly up to 114 µM;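 also: rhodamine fluorescence freed from ubiquitin-rhodamine substrate followed over time; top concentration of the series differs between compounds; % is scaled to controls: 0 for no effect and ±100 for the full control effect; nearly all actives have a fitted effect of over 35% in size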
In short: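 Enzyme-free wells gave the negative control, while test wells held 1nM USP1/UAF1 preincubated with compound for 15 min at room temperature. Ub-Rho at 150nM final started the reaction, and fluorescence at 480/540 nm was recorded kinetically.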

Chain of Vitamin D3 receptor (Homo sapiens) (P11473 whole entry, looked up): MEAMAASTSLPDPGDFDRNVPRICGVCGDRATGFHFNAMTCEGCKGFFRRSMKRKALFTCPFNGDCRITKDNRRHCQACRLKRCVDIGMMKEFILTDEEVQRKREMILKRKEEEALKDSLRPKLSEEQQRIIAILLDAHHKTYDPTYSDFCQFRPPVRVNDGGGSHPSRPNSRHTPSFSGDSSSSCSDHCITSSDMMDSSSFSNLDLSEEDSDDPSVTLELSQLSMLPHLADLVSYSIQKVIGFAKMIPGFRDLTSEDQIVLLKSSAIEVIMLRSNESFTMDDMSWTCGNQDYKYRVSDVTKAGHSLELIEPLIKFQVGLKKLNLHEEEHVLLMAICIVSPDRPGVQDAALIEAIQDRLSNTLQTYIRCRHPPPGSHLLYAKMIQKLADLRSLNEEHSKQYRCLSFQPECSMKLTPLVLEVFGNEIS
Chain of Peroxisome proliferator-activated receptor gamma (Homo sapiens) (P37231 whole entry, looked up): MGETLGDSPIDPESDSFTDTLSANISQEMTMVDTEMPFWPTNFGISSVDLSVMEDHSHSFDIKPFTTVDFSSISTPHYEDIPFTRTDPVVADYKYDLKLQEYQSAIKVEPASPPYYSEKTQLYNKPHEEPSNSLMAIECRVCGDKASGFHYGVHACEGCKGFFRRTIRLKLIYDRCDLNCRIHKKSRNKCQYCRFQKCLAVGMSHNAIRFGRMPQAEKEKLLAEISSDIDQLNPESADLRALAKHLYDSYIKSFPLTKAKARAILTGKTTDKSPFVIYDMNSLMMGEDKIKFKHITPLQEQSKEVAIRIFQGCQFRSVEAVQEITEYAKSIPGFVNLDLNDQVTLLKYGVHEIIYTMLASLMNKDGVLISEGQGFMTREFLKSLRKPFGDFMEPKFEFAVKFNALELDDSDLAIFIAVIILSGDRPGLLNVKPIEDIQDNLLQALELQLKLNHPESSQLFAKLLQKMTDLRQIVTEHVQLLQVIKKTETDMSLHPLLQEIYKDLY
Chain of Estrogen receptor (Homo sapiens) (P03372 whole entry, looked up): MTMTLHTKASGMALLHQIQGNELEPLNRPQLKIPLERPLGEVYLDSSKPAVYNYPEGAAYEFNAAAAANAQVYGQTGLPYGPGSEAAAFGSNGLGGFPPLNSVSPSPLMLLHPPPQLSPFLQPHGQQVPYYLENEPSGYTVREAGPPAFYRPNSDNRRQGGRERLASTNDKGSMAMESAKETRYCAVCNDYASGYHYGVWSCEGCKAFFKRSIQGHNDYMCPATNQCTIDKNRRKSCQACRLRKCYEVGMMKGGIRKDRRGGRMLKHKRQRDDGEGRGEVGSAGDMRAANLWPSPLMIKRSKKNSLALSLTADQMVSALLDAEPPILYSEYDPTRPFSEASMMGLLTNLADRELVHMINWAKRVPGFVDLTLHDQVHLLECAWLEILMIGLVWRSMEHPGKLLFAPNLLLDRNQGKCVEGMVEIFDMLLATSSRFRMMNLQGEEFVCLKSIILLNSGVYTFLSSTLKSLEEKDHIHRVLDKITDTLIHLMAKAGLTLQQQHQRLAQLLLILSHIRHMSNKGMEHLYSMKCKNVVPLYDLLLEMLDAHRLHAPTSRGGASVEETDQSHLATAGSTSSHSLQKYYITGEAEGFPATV
Chain of Glucocorticoid receptor (Homo sapiens) (P04150 whole entry, looked up): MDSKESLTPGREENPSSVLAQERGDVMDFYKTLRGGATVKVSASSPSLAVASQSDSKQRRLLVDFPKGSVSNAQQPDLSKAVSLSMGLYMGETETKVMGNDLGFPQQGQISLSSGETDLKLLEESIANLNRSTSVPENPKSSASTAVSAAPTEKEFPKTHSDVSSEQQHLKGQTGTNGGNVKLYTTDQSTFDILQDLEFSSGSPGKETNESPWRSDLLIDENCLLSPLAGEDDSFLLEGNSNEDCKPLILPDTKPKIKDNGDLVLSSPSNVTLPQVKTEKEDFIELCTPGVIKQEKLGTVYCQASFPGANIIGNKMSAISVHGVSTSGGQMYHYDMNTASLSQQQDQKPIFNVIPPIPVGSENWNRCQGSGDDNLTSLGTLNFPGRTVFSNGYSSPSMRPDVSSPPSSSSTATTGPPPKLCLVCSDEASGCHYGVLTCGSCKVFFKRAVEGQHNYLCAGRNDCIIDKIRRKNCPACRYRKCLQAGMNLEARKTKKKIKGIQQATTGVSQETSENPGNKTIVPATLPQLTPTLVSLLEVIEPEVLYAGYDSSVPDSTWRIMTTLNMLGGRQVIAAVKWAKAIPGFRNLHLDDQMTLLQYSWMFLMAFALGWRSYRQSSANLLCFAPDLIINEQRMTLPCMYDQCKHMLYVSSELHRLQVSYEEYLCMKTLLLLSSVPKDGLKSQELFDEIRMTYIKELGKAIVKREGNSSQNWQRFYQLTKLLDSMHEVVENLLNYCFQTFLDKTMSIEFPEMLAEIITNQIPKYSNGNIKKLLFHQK
Chain of Ubiquitin carboxyl-terminal hydrolase 1 (Homo sapiens) (O94782 whole entry, looked up): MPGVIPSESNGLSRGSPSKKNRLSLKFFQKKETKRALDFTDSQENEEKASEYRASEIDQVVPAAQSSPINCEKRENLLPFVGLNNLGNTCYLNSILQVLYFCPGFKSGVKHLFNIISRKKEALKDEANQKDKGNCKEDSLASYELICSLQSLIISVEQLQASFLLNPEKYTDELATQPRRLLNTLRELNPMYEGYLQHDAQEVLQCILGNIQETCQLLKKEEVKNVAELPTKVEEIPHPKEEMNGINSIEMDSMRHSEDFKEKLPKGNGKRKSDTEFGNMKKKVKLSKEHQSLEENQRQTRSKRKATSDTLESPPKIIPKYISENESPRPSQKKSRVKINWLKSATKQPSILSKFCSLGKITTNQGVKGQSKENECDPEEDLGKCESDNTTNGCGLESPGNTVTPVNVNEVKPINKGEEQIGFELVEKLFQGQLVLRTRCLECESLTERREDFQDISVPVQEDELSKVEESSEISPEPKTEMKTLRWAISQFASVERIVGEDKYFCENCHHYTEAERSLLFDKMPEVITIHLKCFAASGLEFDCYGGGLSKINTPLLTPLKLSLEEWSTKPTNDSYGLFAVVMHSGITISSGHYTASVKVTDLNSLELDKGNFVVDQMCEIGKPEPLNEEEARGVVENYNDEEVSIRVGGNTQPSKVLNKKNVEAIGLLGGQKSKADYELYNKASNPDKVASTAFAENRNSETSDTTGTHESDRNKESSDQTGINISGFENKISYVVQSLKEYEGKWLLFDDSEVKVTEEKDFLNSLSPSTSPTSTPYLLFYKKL
Chain of Peroxisome proliferator-activated receptor delta (Homo sapiens) (Q03181 whole entry, looked up): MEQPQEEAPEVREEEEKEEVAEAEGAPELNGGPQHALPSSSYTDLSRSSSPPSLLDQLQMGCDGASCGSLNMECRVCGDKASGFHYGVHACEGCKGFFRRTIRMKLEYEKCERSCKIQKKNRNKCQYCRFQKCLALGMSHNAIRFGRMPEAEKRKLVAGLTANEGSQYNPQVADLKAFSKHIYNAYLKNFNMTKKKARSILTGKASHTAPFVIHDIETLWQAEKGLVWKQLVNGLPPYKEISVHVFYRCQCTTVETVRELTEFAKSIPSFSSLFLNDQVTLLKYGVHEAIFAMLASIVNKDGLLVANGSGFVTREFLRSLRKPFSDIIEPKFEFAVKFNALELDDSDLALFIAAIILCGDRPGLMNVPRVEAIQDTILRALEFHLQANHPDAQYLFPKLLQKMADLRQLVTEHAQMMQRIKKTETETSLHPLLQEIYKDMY
Chain of Androgen receptor (Homo sapiens) (P10275 whole entry, looked up): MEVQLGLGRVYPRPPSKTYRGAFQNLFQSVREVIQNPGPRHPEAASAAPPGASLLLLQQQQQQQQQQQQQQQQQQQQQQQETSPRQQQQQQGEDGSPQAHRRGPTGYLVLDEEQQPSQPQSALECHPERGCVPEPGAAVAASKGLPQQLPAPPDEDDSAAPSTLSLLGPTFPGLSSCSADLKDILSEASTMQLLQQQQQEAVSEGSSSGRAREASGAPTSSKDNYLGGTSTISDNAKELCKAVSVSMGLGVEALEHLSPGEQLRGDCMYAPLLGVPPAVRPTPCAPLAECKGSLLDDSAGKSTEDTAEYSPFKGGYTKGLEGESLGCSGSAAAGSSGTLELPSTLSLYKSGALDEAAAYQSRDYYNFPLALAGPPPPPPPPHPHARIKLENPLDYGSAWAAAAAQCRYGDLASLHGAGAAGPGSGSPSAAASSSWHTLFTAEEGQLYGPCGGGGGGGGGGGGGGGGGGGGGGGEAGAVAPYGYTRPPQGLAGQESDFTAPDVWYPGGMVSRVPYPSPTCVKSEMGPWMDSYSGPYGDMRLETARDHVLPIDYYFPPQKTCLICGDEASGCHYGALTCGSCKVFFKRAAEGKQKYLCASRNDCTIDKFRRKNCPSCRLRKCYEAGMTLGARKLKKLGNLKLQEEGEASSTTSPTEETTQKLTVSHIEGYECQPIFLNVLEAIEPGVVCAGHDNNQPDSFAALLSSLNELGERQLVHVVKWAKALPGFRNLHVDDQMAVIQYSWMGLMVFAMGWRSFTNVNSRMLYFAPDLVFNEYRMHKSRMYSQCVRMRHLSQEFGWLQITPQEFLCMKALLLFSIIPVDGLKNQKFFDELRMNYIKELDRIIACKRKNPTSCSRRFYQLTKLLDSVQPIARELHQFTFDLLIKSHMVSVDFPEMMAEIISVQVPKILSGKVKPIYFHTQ
Chain of Alpha-galactosidase A (Homo sapiens) (P06280 whole entry, looked up): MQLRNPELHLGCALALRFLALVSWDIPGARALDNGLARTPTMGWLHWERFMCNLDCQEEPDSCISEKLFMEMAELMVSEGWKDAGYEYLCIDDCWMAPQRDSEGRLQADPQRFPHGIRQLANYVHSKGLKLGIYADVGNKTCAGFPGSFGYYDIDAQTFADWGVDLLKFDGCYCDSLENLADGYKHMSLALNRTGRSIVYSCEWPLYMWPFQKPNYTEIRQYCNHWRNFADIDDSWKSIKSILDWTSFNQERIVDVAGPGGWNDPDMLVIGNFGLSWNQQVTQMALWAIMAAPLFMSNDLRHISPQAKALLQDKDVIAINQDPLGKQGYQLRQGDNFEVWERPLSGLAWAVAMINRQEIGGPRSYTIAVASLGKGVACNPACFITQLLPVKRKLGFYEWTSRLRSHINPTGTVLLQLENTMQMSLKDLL

CCc1cccc2c3c([nH]c12)[C@@](CC)(CC(=O)O)OCC3
8.85%: max response ([1]; measured here: cell count channel max response)
inactive: activity change, negative = inhibition ([1]; at 25.7 µM (top of the series)) -1.67%
4.97%: max response ([1]; measured here: lipid channel max response)

C[C@]1(C2CCCC2)Cc2cc(OCC(=O)O)c(Cl)c(Cl)c2C1=O
inactive: outcome [2] | outcome [3]

C=C1C[C@]23C[C@@]1(O)CC[C@H]2[C@@]12C=C[C@H](O)[C@@](C)(C(=O)O1)[C@H]2[C@@H]3C(=O)O
8.68%: max response [10]
inactive: outcome [4] | outcome [5] | outcome [6] | outcome [7] | activation [8] -5.06% | outcome [9] | outcome [11] | outcome [12] | outcome [13] | outcome [14]

COc1ccc(CCC(=O)c2c(O)cc(O[C@@H]3O[C@H](CO)[C@@H](O)[C@H](O)[C@H]3O[C@@H]3O[C@@H](C)[C@H](O)[C@@H](O)[C@H]3O)cc2O)cc1O
inactive: outcome [4] | outcome [5] | outcome [6] | outcome [15] | outcome [16] | activation [17] 12.1% | outcome [18] | activation [8] -0.542% | outcome [9] | outcome [12] | outcome [14]

CCOC(=O)C(CCc1ccccc1)NC(C)C(=O)N1Cc2ccccc2CC1C(=O)O (configuration not stated)
inactive: outcome [19] | outcome [20]

CC(C)C[C@H](NC(=O)[C@@H]1O[C@H]1C(=O)O)C(=O)NCCCCN=C(N)N
inactive: outcome [2] | outcome [3]

O=C(/C=C/C=C/c1ccc2c(c1)OCO2)N1CCCCC1
-63.1%: max response [10]
inactive: outcome [20] | outcome [15] | outcome [16] | outcome [11] | outcome [14]
